Common to all, as to test: DAPPL (digital affinity profiling via proximity ligation, sequencing); 10 mM Tris-HCl pH 7.5, 50 mM NaCl, 1 mM DTT, 4% glycerol, room temperature, 30 min; GST-TFs on glutathione beads, 16-mer random dsDNA library, 0.1% formaldehyde crosslink after washing; high values mean tight binding
One experiment has as its target T1, FEV (Homo sapiens, UniProt Q99581 1-238).
T1 sequence: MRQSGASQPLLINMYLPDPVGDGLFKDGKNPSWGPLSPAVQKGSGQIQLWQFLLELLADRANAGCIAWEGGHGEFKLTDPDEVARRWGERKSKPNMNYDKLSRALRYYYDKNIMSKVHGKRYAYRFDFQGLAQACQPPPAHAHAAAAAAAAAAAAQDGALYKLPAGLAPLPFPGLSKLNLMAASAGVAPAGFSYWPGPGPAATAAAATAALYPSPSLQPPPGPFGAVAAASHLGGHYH
To be noted: protein: recombinant; tags: N-terminal GST; dsDNA, one strand shown. Summed up:
(§1)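 Binding signal is defined as a hexamer's read frequency for one factor over its frequency for the tag-only sample. To obtain reads, GST-fused human transcription factors were expressed in yeast, captured on glutathione beads, barcoded with DNA and pooled with that sample. Pools met 200 nmole of a 16-mer random double-stranded DNA library in Tris/NaCl/DTT/glycerol buffer for 30 min at room temperature before washing, 0.1% formaldehyde crosslinking, proximity ligation (BsaI/T4 ligase, 1 h, 37 °C), PCR and Illumina NextSeq500 sequencing.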

For another experiment, the target named is ETV5 (Homo sapiens, UniProt P41161 1-510). To be noted: protein: recombinant; tags: N-terminal GST; dsDNA, one strand shown. Summed up: as §1
ETV5, sequence (P41161 whole entry): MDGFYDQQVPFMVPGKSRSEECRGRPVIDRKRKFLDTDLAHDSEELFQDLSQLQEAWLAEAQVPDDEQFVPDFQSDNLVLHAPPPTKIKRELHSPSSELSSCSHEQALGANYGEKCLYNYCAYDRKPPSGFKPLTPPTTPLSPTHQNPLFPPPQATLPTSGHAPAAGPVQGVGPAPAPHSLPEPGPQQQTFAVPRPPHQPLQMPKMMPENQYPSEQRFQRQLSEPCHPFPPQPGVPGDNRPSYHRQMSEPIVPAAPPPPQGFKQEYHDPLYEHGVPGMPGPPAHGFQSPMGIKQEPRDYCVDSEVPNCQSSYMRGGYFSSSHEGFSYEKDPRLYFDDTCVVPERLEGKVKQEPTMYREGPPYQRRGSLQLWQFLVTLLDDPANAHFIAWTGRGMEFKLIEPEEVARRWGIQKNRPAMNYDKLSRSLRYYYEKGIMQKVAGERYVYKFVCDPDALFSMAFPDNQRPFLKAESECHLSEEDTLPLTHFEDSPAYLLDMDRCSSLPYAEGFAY
Another experiment addresses HSF1 (Homo sapiens, UniProt Q00613 1-529). To be noted: protein: recombinant; tags: N-terminal GST; chain copies: 3; dsDNA, one strand shown. Summed up: as §1
Another experiment concerns the target T2, SPIC (Homo sapiens, UniProt Q8N5J4 1-248).
T2 sequence: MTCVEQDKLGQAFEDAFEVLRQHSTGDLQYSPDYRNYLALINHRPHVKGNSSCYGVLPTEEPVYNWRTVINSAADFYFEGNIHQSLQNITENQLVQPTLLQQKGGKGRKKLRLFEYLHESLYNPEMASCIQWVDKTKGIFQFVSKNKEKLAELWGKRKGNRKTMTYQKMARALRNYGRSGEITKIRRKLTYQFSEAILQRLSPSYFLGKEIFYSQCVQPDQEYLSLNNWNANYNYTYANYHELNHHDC
Particulars: protein: recombinant; tags: N-terminal GST; dsDNA, one strand shown. The gist of the method: as §1

For another experiment, the target named is ELF4 (Homo sapiens, UniProt Q99607 1-663). Particulars: protein: recombinant; tags: N-terminal GST; dsDNA, one strand shown. Summed up:
as §1

The next experiment has as its target T3, ELK4 (Homo sapiens, UniProt P28324-2 1-405).
T3 sequence: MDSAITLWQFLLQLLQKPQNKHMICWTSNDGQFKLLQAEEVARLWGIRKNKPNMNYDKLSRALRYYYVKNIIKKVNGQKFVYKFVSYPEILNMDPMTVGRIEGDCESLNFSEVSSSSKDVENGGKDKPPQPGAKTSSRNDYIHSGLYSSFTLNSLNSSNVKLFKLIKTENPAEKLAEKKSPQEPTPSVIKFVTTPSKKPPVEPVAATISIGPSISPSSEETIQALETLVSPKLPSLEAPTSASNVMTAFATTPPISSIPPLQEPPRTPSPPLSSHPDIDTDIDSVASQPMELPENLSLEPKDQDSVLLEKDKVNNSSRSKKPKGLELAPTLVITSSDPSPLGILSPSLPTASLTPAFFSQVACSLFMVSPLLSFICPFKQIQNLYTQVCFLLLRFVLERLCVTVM
To be noted: protein: recombinant; tags: N-terminal GST; dsDNA, one strand shown. The gist of the method: as §1

Another experiment concerns the target T4, ETV2 (Homo sapiens, UniProt O00321 1-342).
T4 sequence: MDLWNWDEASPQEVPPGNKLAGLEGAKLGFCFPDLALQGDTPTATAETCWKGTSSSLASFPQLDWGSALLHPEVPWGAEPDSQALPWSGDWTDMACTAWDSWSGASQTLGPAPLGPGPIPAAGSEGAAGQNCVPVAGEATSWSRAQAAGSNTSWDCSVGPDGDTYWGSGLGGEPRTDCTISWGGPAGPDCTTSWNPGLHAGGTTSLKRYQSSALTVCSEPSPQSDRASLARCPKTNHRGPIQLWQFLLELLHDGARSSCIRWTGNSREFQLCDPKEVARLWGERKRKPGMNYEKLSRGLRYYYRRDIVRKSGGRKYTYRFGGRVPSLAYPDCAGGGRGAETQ
To be noted: protein: recombinant; tags: N-terminal GST; dsDNA, one strand shown. The gist of the method: as §1

For a further experiment, the target named is T5, ELF3 (Homo sapiens, UniProt P78545 1-371).
T5 sequence: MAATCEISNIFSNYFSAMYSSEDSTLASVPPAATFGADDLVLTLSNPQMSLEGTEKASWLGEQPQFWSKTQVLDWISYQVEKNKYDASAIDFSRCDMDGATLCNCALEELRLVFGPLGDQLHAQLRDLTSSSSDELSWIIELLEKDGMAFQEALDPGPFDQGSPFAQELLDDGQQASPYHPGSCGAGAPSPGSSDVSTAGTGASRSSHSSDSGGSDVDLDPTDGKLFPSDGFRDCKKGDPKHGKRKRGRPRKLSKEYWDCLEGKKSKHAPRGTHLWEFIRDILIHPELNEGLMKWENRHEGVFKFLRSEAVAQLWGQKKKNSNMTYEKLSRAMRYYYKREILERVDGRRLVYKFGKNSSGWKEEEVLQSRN
Particulars: protein: recombinant; tags: N-terminal GST; dsDNA, one strand shown. Summed up:
as §1

Another experiment has as its target CRX (Homo sapiens, UniProt O43186 1-299). To be noted: protein: recombinant; tags: N-terminal GST; dsDNA, one strand shown. The gist of the method: as §1
In a further experiment the target is ETV1 (Homo sapiens, UniProt P50549 1-477). To be noted: protein: recombinant; tags: N-terminal GST; dsDNA, one strand shown. Summed up:
as §1

A further experiment concerns the target T6, ERF (Homo sapiens, UniProt P50548 1-548).
T6 sequence: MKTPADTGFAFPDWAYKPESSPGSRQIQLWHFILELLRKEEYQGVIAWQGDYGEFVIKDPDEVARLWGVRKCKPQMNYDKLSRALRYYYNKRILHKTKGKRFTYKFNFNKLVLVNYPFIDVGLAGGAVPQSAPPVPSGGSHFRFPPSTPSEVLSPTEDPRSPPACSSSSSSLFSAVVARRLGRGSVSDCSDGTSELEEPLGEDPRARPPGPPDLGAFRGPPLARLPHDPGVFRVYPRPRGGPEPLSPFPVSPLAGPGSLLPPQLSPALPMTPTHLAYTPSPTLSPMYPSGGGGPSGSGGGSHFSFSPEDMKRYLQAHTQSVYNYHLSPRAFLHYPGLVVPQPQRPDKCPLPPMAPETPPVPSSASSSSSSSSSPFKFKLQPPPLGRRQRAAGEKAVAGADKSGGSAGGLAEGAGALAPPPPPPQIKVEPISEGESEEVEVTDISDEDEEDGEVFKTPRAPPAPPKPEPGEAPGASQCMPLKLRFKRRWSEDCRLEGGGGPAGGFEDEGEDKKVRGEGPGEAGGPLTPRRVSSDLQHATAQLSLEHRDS
Particulars: protein: recombinant; tags: N-terminal GST; dsDNA, one strand shown. The gist of the method:
as §1

For the next experiment, the target named is T7, ETV3L (Homo sapiens, UniProt Q6ZN32 1-361).
T7 sequence: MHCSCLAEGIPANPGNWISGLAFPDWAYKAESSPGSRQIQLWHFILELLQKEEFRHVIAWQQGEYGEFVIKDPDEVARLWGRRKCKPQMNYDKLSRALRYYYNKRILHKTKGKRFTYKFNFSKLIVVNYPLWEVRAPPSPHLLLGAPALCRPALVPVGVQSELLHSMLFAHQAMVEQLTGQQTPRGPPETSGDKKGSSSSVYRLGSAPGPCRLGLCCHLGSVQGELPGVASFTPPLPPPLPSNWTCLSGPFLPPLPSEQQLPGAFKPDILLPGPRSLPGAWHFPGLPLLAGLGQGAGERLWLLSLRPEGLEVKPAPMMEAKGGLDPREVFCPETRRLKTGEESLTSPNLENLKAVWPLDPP
To be noted: protein: recombinant; tags: N-terminal GST; dsDNA, one strand shown. Summed up: as §1

For a further experiment, the target named is T8, ETS2 (Homo sapiens, UniProt P15036 1-469).
T8 sequence: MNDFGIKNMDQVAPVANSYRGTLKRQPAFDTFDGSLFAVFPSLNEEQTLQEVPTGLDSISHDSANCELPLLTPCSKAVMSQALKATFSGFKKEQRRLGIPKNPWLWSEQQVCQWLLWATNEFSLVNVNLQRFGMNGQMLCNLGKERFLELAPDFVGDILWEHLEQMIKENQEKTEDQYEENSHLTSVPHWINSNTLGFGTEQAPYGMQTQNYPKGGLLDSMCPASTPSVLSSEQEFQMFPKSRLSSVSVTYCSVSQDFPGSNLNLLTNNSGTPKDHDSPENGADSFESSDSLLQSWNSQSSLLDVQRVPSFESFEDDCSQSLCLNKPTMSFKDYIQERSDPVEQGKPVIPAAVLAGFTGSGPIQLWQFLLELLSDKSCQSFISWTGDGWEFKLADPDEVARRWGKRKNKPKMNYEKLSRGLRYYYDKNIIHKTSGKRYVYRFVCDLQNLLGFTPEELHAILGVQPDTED
Particulars: protein: recombinant; tags: N-terminal GST; dsDNA, one strand shown. The gist of the method: as §1

For another experiment, the target named is T9, SPDEF (Homo sapiens, UniProt O95238 1-335).
T9 sequence: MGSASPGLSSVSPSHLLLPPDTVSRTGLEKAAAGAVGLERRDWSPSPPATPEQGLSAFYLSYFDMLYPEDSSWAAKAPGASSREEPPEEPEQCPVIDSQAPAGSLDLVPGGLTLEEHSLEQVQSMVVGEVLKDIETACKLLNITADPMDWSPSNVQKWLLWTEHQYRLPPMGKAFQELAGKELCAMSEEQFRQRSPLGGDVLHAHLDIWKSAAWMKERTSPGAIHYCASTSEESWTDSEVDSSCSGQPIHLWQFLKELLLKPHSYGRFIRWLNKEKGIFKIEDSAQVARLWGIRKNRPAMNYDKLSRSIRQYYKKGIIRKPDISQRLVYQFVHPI
Particulars: protein: recombinant; tags: N-terminal GST; dsDNA, one strand shown. Summed up:
as §1

The next experiment has as its target T10, ETV7 (Homo sapiens, UniProt Q9Y603 1-341).
T10 sequence: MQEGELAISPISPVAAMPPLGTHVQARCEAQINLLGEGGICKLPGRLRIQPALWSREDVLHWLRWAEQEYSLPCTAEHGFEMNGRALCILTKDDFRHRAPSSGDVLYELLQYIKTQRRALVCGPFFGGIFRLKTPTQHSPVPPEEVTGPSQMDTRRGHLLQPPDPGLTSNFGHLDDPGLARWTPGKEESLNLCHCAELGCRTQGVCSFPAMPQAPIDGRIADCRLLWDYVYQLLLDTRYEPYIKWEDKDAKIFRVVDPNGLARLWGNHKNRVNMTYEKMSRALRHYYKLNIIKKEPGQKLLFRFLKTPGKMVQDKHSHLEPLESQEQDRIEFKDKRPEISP
To be noted: protein: recombinant; tags: N-terminal GST; dsDNA, one strand shown. Summed up:
as §1

The target in the next experiment is T11, ELF5 (Homo sapiens, UniProt Q9UKW6-2 1-255).
T11 sequence: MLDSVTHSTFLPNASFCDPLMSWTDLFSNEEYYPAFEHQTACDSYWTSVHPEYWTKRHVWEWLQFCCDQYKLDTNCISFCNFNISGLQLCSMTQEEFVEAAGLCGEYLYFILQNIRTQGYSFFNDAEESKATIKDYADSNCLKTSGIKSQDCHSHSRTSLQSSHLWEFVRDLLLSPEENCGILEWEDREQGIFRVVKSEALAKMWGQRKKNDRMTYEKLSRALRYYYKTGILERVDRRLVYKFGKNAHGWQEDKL
To be noted: protein: recombinant; tags: N-terminal GST; dsDNA, one strand shown. The gist of the method:
as §1

In the next experiment the target is T12, ETV3 (Homo sapiens, UniProt P41162-2 1-143).
T12 sequence: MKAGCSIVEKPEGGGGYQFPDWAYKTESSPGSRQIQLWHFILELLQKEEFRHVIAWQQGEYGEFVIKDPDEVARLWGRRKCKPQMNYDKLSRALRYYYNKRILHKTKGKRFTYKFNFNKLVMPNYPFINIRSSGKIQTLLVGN
To be noted: protein: recombinant; tags: N-terminal GST; dsDNA, one strand shown. The gist of the method:
as §1

A further experiment has as its target ETV6 (Homo sapiens, UniProt P41212 1-452). Particulars: protein: recombinant; tags: N-terminal GST; dsDNA, one strand shown. The gist of the method: as §1

ELF4, sequence (Q99607 whole entry): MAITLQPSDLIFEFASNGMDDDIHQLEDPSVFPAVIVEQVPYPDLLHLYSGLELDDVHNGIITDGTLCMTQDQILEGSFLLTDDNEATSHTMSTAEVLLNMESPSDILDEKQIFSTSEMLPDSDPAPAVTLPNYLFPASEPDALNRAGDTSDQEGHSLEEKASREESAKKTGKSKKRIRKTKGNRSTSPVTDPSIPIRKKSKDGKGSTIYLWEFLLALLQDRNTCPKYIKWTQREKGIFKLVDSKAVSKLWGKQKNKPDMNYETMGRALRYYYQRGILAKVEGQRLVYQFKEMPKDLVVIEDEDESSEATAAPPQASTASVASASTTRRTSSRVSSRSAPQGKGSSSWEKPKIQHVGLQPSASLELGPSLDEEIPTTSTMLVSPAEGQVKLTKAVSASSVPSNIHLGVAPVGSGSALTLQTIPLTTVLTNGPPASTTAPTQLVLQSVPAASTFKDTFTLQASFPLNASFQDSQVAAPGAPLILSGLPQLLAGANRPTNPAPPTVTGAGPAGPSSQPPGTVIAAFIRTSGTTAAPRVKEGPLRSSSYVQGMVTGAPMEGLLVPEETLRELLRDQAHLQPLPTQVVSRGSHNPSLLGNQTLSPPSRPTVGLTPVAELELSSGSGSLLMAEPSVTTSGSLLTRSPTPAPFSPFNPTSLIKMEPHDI
ETV6, sequence (P41212 whole entry): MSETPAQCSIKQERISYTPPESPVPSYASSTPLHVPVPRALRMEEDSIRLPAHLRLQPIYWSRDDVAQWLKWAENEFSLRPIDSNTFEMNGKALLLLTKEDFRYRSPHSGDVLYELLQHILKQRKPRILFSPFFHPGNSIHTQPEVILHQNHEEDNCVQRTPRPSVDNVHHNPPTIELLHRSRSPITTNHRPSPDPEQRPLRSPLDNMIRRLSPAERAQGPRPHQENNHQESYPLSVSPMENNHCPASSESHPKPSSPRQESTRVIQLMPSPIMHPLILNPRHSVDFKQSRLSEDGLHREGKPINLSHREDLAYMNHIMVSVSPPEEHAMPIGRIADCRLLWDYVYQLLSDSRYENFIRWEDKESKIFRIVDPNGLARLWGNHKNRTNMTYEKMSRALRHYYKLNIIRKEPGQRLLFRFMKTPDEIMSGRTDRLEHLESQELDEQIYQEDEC
CRX, sequence (O43186 whole entry): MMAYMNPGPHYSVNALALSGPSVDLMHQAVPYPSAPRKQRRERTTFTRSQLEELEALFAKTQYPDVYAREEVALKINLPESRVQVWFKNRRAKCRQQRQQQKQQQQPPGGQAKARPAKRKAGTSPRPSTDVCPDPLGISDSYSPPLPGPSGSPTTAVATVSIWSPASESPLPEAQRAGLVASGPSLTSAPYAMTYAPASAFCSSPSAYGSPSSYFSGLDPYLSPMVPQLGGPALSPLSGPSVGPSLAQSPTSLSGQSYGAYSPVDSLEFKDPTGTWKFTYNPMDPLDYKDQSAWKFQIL
ETV1, sequence (P50549 whole entry): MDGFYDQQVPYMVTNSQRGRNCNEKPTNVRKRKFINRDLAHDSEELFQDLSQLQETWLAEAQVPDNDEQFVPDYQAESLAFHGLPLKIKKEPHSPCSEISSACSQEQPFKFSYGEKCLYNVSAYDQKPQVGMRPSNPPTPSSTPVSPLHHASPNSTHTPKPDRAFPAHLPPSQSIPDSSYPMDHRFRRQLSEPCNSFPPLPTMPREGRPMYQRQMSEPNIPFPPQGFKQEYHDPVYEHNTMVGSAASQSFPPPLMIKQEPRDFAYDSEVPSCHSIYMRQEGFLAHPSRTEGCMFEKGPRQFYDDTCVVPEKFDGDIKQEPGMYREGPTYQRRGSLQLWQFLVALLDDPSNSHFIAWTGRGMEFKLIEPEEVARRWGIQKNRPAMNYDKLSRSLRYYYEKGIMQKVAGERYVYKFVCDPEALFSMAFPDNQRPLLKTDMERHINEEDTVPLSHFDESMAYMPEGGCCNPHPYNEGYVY
HSF1, sequence (Q00613 whole entry): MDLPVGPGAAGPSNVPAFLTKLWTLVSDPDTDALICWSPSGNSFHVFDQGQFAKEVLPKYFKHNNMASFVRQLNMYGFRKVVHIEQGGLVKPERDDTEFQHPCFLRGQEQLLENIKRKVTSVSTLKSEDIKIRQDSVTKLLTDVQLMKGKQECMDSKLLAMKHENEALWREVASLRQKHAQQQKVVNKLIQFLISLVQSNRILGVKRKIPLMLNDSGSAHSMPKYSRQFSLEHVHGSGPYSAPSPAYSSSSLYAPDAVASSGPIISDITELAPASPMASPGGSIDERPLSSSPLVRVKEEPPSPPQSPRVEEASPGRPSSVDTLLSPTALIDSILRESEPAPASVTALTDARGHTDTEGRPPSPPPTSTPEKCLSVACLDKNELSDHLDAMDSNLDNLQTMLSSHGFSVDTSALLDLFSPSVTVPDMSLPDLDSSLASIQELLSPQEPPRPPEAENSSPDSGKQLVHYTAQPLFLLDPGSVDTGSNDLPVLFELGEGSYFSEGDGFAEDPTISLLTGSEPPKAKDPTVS

Consider CAATTT, for which the binding signal was 1.5 fold enrichment (6-mer frequency, TF over GST control) with FEV; 1.29 fold enrichment (6-mer frequency, TF over GST control) with ETV5; 1.15 fold enrichment (6-mer frequency, TF over GST control) with HSF1; 1.26 fold enrichment (6-mer frequency, TF over GST control) with SPIC; 1.35 fold enrichment (6-mer frequency, TF over GST control) with ELF4; 1.31 fold enrichment (6-mer frequency, TF over GST control) with ELK4. Further, the binding signal with ETV2 was 1.44 fold enrichment (6-mer frequency, TF over GST control); with ELF3, 1.53 fold enrichment (6-mer frequency, TF over GST control); with CRX, 1.07 fold enrichment (6-mer frequency, TF over GST control); with ETV1 it was 1.35 fold enrichment (6-mer frequency, TF over GST control); with ERF, 1.36 fold enrichment (6-mer frequency, TF over GST control); with ETV3L, 1.33 fold enrichment (6-mer frequency, TF over GST control). In addition, the binding signal was 1.28 fold enrichment (6-mer frequency, TF over GST control) in the experiment with ETS2; 1.21 fold enrichment (6-mer frequency, TF over GST control) with SPDEF; 1.31 fold enrichment (6-mer frequency, TF over GST control) with ETV7; 1.29 fold enrichment (6-mer frequency, TF over GST control) with ELF5; 1.43 fold enrichment (6-mer frequency, TF over GST control) in the experiment with ETV3; 1.32 fold enrichment (6-mer frequency, TF over GST control) in the experiment with ETV6.

(Values after PMC7862700, “An all-to-all approach to the identification of sequence-specific readers for epigenetic DNA modifications on cytosine”.)
